Laboratory results: PubChem BioAssay (NCATS)
Inconclusive results are not listed. Entries that show only a call come without a potency. Values without a mark were called inactive. Calls of active or inactive are those of the source. Calls follow the shape of the dose curve; as a rule, active = well fitted curve in the direction sought with a large enough effect; inconclusive = small, poorly fitted or top-dose-only effect, or another doubt; inactive = no such curve, though single readings can be large; an effect the other way counts as inactive or inconclusive.

Experiments:
[1] = target: Cytochrome P450 3A7 (Homo sapiens) (UniProt P24462); assay: Cytochrome P450 family 3 subfamily A member 7 (CYP3A7) small molecule antagonists: luciferase biochemical qHTS assay (AID 1963596); also: nearly all actives have a fitted effect of over 40% in size; also: potency is read from the fitted curve at half-maximal effect
In short: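 Biochemical CYP3A7 activity measured with P450-Glo system: luciferin formed from proluciferin substrate in NADPH-driven reaction (1 h, room temperature) after 10 min compound preincubation. Signal in relative luminescence units.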

[2] = Viability qHTS for spleen associated tyrosine kinase inhibitor (SYKi) drug resistant MV4-11 cells (AID 1963824); also: nearly all actives have a fitted effect of over 35% in size; also: potency is read from the fitted curve at half-maximal effect
In short: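 CellTiter-Glo luminescence, read 10 min after reagent addition, reports viability after a 72 hr compound exposure. Cells are an MV4-11 line made resistant to SYK inhibition, seeded at 500 per well onto compound-containing plates.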

[3] = Cellular viability qHTS for adrenocortical cancer (ACC) cell line SW-13 (AID 1963989); conditions: SW-13 ACC cells viability, CellTiter-Glo, 48 h; activity (max response): active compounds read low;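 also: cells grown in serum-free medium with ITS supplement; nearly all actives have a fitted effect of over 65% in size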
In short: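 IC50 and maximal-response values come from four-parameter logistic fits of titration data. SW-13 cells in serum-free medium received compounds (up to 46 uM final) for 48 h before CellTiter-Glo luminescence.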

[4] = Cellular viability qHTS for adrenocortical cancer (ACC) cell line NCI-H295R (AID 1963990); also: nearly all actives have a fitted effect of over 60% in size; also: potency is read from the fitted curve at half-maximal effect
In short: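 Adrenocortical carcinoma cells, suspended at 300 000 cells/mL in serum-free DMEM plus ITS, rested overnight before pin transfer of compound. After two days' incubation, ATP-dependent luminescence was recorded and curve-fitted.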

[5] = Quantitative highthroughput screen to assess conditional lethalithy of NOMO1 cells grown in RPMI1640 with untreated serum (RPMI+s) (AID 1963876); also: nearly all actives have a fitted effect of over 35% in size
In short: (§1)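 Each medium arm—HPLM with 10% dialyzed FBS, or RPMI1640 with 5 mM glucose and 10% untreated or dialyzed FBS—was screened against an 11-point, 3-fold compound titration for 48 h at 37 °C, with CellTiter-Glo luminescence as endpoint.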

[6] = Quantitative highthroughput screen to assess conditional lethalithy of NOMO1 cells grown in RPMI1640 with dialyzed fetal bovine serum (RPMI+ds) (AID 1963877); also: series mostly up to about 46 µM; nearly all actives have a fitted effect of over 30% in size
In short: as §1

[7] = Quantitative highthroughput screen to assess conditional lethalithy of NOMO1 cells grown in Human Plasma-Like Medium with dialyzed fetal bovine serum (HPLM+ds) (AID 1963878); also: nearly all actives have a fitted effect of over 35% in size
In short: as §1

[8] = Quantitative highthroughput screen to assess conditional lethalithy of P12 Ichikawa cells grown in Human Plasma-Like Medium with dialyzed fetal bovine serum (HPLM+ds) (AID 1963879); conditions: Potency: viability; also: series mostly up to about 46 µM; nearly all actives have a fitted effect of over 35% in size
In short: as §1

[9] = Quantitative highthroughput screen to assess conditional lethalithy of P12 Ichikawa cells grown in RPMI1640 with untreated serum (RPMI+s) (AID 1963881); conditions: Potency: viability
In short: as §1

[10] = Quantitative highthroughput screen to assess conditional lethalithy of SEM cells grown in Human Plasma-Like Medium with dialyzed fetal bovine serum (HPLM+ds) (AID 1963882)
In short: as §1

[11] = Viability qHTS for spleen associated tyrosine kinase inhibitor (SYKi) naive MV4-11 cells (AID 1963823); also: nearly all actives have a fitted effect of over 40% in size; also: potency is read from the fitted curve at half-maximal effect
In short: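 Luminescence from CellTiter-Glo, developed 10 min at room temperature, gave viability of MV4-11 cells never exposed to SYK inhibitor. Cells (500/well) had been incubated with compounds for 72 hr under standard culture conditions.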

Cytochrome P450 3A7 (Homo sapiens), sequence (P24462 whole entry, looked up): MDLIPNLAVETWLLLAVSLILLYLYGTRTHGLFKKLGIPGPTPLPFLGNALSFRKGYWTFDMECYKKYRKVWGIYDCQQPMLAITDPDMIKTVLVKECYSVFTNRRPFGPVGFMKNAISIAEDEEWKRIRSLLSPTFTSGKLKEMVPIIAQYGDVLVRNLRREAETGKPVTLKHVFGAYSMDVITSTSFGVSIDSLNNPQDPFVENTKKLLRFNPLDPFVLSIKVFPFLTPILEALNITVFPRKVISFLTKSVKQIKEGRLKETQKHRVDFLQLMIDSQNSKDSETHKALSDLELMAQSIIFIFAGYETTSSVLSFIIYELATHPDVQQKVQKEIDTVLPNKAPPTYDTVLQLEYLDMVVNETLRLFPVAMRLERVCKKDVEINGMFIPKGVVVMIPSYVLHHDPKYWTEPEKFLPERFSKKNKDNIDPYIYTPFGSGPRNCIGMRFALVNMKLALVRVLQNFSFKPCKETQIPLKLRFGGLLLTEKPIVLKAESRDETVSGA

CC(C)N(CCC(C(N)=O)(c1ccccc1)c1ccccn1)C(C)C (stereo not drawn)
Potency [1]: inactive | Potency [2]: inactive | activity (max response) [3]: 4.36% | Potency [4]: inactive

CN(C(=O)Cc1ccccc1)C(CN1CCCC1)c1ccccc1 (stereo not drawn)
Potency [1]: inactive | Potency [2]: inactive

CC(=O)N(C)c1cccc(-c2ccnc3c(C(=O)c4cccs4)cnn23)c1
Potency [1]: inactive | Potency [5]: inactive | Potency [6]: inactive | Potency [7]: inactive | Potency [8]: inactive | Potency [9]: inactive | Potency [10]: inactive

CCCCCCC(=O)CCCCCC/C=C/C[C@@H](O)[C@H](O)[C@@](N)(CO)C(=O)O
Potency [1]: inactive | Potency [2]: inactive | activity (max response) [3]: -4.81% | Potency [4]: inactive

CC(C)(C)NC[C@H](O)c1ccc(O)cc1Cl
Potency [1]: inactive | Potency [2]: inactive | activity (max response) [3]: 9.97% | Potency [4]: inactive

Nc1ccncc1
Potency [1]: inactive | Potency [2]: inactive | activity (max response) [3]: 11.8% | Potency [4]: inactive

NC(=O)c1cc([N+](=O)[O-])cc([N+](=O)[O-])c1
Potency [1]: 11000 nM (active) | activity (max response) [3]: -5.23% | Potency [4]: 3660 nM (active)

NNc1ccccc1
Potency [11]: inactive

N#CC(O[C@@H]1O[C@H](CO[C@@H]2O[C@H](CO)[C@@H](O)[C@H](O)[C@H]2O)[C@@H](O)[C@H](O)[C@H]1O)c1ccccc1 (stereo partly drawn)
Potency [1]: inactive | activity (max response) [3]: -16.1% | Potency [4]: inactive

CCCCCCn1c(=O)c(C(=O)Nc2ccc(C(=O)OCCC)cc2)c(O)c2ccccc21
viability (% of control) [11]: 62.6% [at 9.25 µM]

CNC(C)Cc1ccccc1OC (stereo not drawn)
Potency [1]: inactive | activity (max response) [3]: -2.94% | Potency [4]: inactive

CN(C)[C@@H]1C(=O)C(C(N)=O)=C(O)[C@@]2(O)C(=O)C3=C(O)c4c(O)ccc(Cl)c4[C@@](C)(O)C3C[C@@H]12 (stereo partly drawn)
Potency [11]: inactive

Oc1ccccc1-c1ccccc1
Potency [1]: inactive | activity (max response) [3]: -7.15% | Potency [4]: inactive

O=C(OC[C@H]1O[C@@H](Oc2ccc(O)cc2CO)[C@H](O)[C@@H](O)[C@@H]1O)c1ccccc1
Potency [11]: inactive

COC(=O)C12C(=O)C(C)(O)C(=O)C1(C)C(C)=CC1C34CCC(OC3=O)C(C)(C)C4CCC12C (stereo not drawn)
Potency [11]: inactive

CC(Cc1ccccc1)NCCCCl (stereo not drawn)
Potency [1]: inactive | activity (max response) [3]: -2.78% | Potency [4]: inactive

CC1=C2[C@H]3OC(=O)[C@@H](C)[C@@H]3CC[C@@]2(C)C=CC1=O
Potency [11]: inactive

CC(C)C1(OO)C=C2C(=O)CC3C(C)(C(=O)O)CCCC3(C)C2CC1 (stereo not drawn)
Potency [11]: inactive

C/C=C(/C)C1C=CC2CC(C)CC(C)C2C1/C(O)=C1\C(=O)NC(CC(C)(O)C(=O)O)C1=O (stereo not drawn)
Potency [11]: inactive

CCN[C@@H](C)Cc1ccccc1
Potency [1]: inactive | activity (max response) [3]: -5.58% | Potency [4]: inactive

Cc1ccccc1C1=CCN(C)CC1
Potency [11]: inactive

NC(=O)[C@@H](CC1CC1)[C@@H](CCC(F)(F)F)C(=O)N[C@H]1N=C(c2ccccc2)c2cccc(F)c2NC1=O
Potency [1]: inactive | activity (max response) [3]: -14.1% | Potency [4]: inactive

CN1CCC(N(Cc2ccccc2)c2ccccc2)CC1
Potency [11]: inactive

CC(C)=C1CC[C@]23CO[C@H](C2)[C@@](O)(C(=O)O)CCC13 (stereo partly drawn)
Potency [11]: inactive

CC(=O)OC1CC(O)C(C)(C)C2CC(OC(C)=O)C3(C)C(CCC4(C)C(c5ccoc5)C(=O)C5OC543)C12C (stereo not drawn)
Potency [11]: inactive

CCC(C)(OC(C)=O)C(=O)O[C@H]1[C@H](OC(C)=O)C[C@@H]2[C@@](C)([C@@H]3C[C@H]4C=CO[C@H]4O3)[C@H](C)C[C@H](OC(C)=O)[C@@]2(COC(C)=O)[C@@]12CO2 (stereo partly drawn)
Potency [11]: inactive

CCOP(=O)(OCC)Oc1ccc2c(C)cc(=O)oc2c1
Potency [11]: inactive

CCN[C@@H](C)Cc1cccc(C(F)(F)F)c1
Potency [1]: inactive | activity (max response) [3]: -3.94% | Potency [4]: inactive

C=C(C)[C@@]12O[C@@H]1[C@@]1(C)C(=C[C@H]2O)CC[C@@H](O)[C@@H]1C
Potency [11]: inactive

CC1CCCC(O)CCC/C=C/c2cc(O)cc(O)c2C(=O)O1 (stereo not drawn)
Potency [11]: 14300 nM (active)

NC1=NC(=O)C(c2ccccc2)O1 (stereo not drawn)
Potency [1]: inactive | Potency [4]: inactive

O=C(O)c1ccnc2cc(C(OCCN3CCCCC3)c3ccccc3Cl)[nH]c12 (stereo not drawn)
Potency [11]: inactive

CO[C@@H]1[C@@H](O)[C@@H](O[C@H]2CC[C@]3(C=O)C4CC[C@]5(C)[C@@H](C6=CC(=O)OC6)CC[C@]5(O)[C@@H]4CC[C@H]3C2)O[C@@H](C)[C@H]1O[C@@H]1O[C@H](CO[C@@H]2O[C@H](CO)[C@@H](O)[C@H](O)[C@H]2O)[C@@H](O)[C@H](O)[C@H]1O (stereo partly drawn)
Potency [11]: 3900 nM (active)

CCCN1CCC[C@@H]2Cc3[nH]ncc3C[C@H]21
Potency [1]: inactive | activity (max response) [3]: 1.08% | Potency [4]: inactive

COC(=O)[C@@]12C(=O)C(C)C(=O)[C@]1(C)C(C)=C[C@H]1[C@]3(C=O)CC[C@H](OC(C)=O)C(C)(C)[C@H]3CC[C@@]12C (stereo partly drawn)
Potency [11]: inactive

Nc1ccn(CC(CO)OCP(=O)(O)O)c(=O)n1 (stereo not drawn)
Potency [11]: inactive

O=C1CN=C(c2ccccc2)c2cc([N+](=O)[O-])ccc2N1
Potency [1]: inactive | activity (max response) [3]: -7.73% | Potency [4]: inactive

CCCCC(CC)COC(=O)c1ccccc1C(=O)OCC(CC)CCCC (stereo not drawn)
Potency [1]: inactive | activity (max response) [3]: 14% | Potency [4]: inactive

CN1CC[C@]23c4c5ccc(O)c4O[C@H]2[C@@H](O)CC[C@H]3[C@H]1C5
Potency [1]: inactive | activity (max response) [3]: -1.35% | Potency [4]: inactive

Fc1cc(Br)ccc1CBr
Potency [1]: inactive | activity (max response) [3]: 13.3% | Potency [4]: inactive

COP(=O)(OC)OC=C(Cl)Cl
Potency [1]: inactive | activity (max response) [3]: 13.5% | Potency [4]: inactive

O=[N+]([O-])c1cc([N+](=O)[O-])c2ccccc2c1
Potency [1]: inactive | activity (max response) [3]: -5.95% | Potency [4]: inactive

Nc1ccc([N+](=O)[O-])cc1
Potency [1]: inactive | Potency [4]: inactive

C[C@H]1O[C@@H](O[C@H]2CC[C@]3(C=O)C4CC[C@]5(C)[C@@H](C6=CC(=O)OC6)CC[C@]5(O)[C@@H]4CC[C@]3(O)C2)C[C@@H](O)[C@@H]1O (stereo partly drawn)
Potency [11]: 56.3 nM (active)

CCCSP(=O)(OCC)SCCC
Potency [11]: 16 nM (active)

CC1=CC2OC3CC(O)[C@](C)([C@@]2(C)C(O)C1=O)[C@]31CO1 (stereo partly drawn)
Potency [11]: 1840 nM (active) | Potency [2]: 1840 nM (active)
